Laboratory results from PubChem BioAssay AID1159580 (chemical genetic matrix, 2015).
Out of some 5,500 compounds screened, about 2,000 (36%) were called active. Roughly 18% stayed inconclusive and do not appear here. This is one part of the list. Unmarked numbers belong to inactive results. Cut-off read from the data, not from the text of the source: active = normalized growth mostly below about 0.91 (no sharp cut-off); inconclusive = no clear call, values can overlap the other calls; inactive = mostly above about 0.92.

Experiment: chemical genetic growth profiling, strain panel (AID 1159580);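 note: tested at 20 µM; growth read once vehicle control cultures reached saturation at 30 °C; 1 = growth at the plate median or of vehicle wells; lower values mean less growth of the strain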
Settings: growth OD

In the case of `CC[C@@]1(O)C(=O)OCc2c1cc1n(c2=O)Cc2cc3ccccc3nc2-1`, the normalized growth (S. cerevisiae deletion strains, locus YJR066W, strain TOR1, hits give low values) is reported as 0.665 (active), the normalized growth (S. cerevisiae deletion strains, locus YJR075W, strain HOC1, hits give low values) is reported as 0.88 and the normalized growth (S. cerevisiae deletion strains, locus YKL009W, strain mrt4, hits give low values) is reported as 0.936. For the same molecule, the normalized growth (S. cerevisiae deletion strains, locus YKL068W, hits give low values) was 0.951, the normalized growth (S. cerevisiae deletion strains, locus YKL085W, strain MDH1 (second series), hits give low values) was 0.796 (active) and the normalized growth (S. cerevisiae deletion strains, locus YKL085W, strain MDH1, hits give low values) was 0.796 (active). For the same molecule, the normalized growth (S. cerevisiae deletion strains, locus YKL160W, strain elf1, hits give low values) was 0.965, the normalized growth (S. cerevisiae deletion strains, locus YKL190W, strain CNB1, hits give low values) was 0.948 and the normalized growth (S. cerevisiae deletion strains, locus YKR001C, strain vps1, hits give low values) was 0.549 (active). For the same molecule, the normalized growth (S. cerevisiae deletion strains, locus YKR026C, strain gcn3, hits give low values) was 0.919 (active), the normalized growth (S. cerevisiae deletion strains, locus YKR091W, strain srl3, hits give low values) was 0.914 (active) and the normalized growth (S. cerevisiae deletion strains, locus YLL001W, strain dnm1, hits give low values) was 0.831 (active). For the same molecule, the normalized growth (S. cerevisiae deletion strains, locus YLL026W, hits give low values) was 0.727 (active), the normalized growth (S. cerevisiae deletion strains, locus YLL041C, strain sdh2, hits give low values) was 0.924 (active) and the normalized growth (S. cerevisiae deletion strains, locus YLR027C, strain aat2, hits give low values) was 0.653 (active). The normalized growth (S. cerevisiae deletion strains, locus YLR039C, strain RIC1, hits give low values) was 0.692, the normalized growth (S. cerevisiae deletion strains, locus YLR058C, strain SHM2, hits give low values) was 0.881 (active) and the normalized growth (S. cerevisiae deletion strains, locus YLR102C, strain apc9, hits give low values) was 0.913 (active). The normalized growth (S. cerevisiae deletion strains, locus YLR113W, strain HOG1, hits give low values) was 0.711 (active), the normalized growth (S. cerevisiae deletion strains, locus YLR221C, strain rsa3, hits give low values) was 0.693 (active) and the normalized growth (S. cerevisiae deletion strains, locus YLR258W, strain gsy2, hits give low values) was 0.78 (active). For the same molecule, the normalized growth (S. cerevisiae deletion strains, locus YLR262C, strain YPT6 (second series), hits give low values) was 0.484 (active), the normalized growth (S. cerevisiae deletion strains, locus YLR262C, strain YPT6, hits give low values) was 0.662 and the normalized growth (S. cerevisiae deletion strains, locus YLR268W, strain sec22, hits give low values) was 0.63 (active). For the same molecule, the normalized growth (S. cerevisiae deletion strains, locus YLR320W, strain mms22, hits give low values) was 0.108 (active), the normalized growth (S. cerevisiae deletion strains, locus YLR330W, strain CHS5, hits give low values) was 0.893 (active) and the normalized growth (S. cerevisiae deletion strains, locus YLR342W, strain FKS1 (second series), hits give low values) was 0.732 (active). The normalized growth (S. cerevisiae deletion strains, locus YLR342W, strain FKS1, hits give low values) was 0.647 (active), the normalized growth (S. cerevisiae deletion strains, locus YLR357W, strain rsc2, hits give low values) was 1 and the normalized growth (S. cerevisiae deletion strains, locus YLR370C, strain arc18, hits give low values) was 0.832 (active). It also gave a normalized growth (S. cerevisiae deletion strains, locus YLR371W, strain rom2, hits give low values) of 0.929, a normalized growth (S. cerevisiae deletion strains, locus YLR384C, strain iki3, hits give low values) of 0.96 and a normalized growth (S. cerevisiae deletion strains, locus YLR418C, strain cdc73, hits give low values) of 0.857. The normalized growth (S. cerevisiae deletion strains, locus YML016C, strain PPZ1, hits give low values) was 0.998, the normalized growth (S. cerevisiae deletion strains, locus YML032C, strain rad52, hits give low values) was 0.0917 (active) and the normalized growth (S. cerevisiae deletion strains, locus YML120C, strain ndi1, hits give low values) was 0.868 (active). The normalized growth (S. cerevisiae deletion strains, locus YML124C, strain tub3, hits give low values) was 0.903 (active), the normalized growth (S. cerevisiae deletion strains, locus YMR058W, strain fet3, hits give low values) was 0.705 (active) and the normalized growth (S. cerevisiae deletion strains, locus YMR078C, strain ctf18, hits give low values) was 0.111 (active). For the same molecule, the normalized growth (S. cerevisiae deletion strains, locus YMR125W, strain sto1, hits give low values) was 0.856 (active), the normalized growth (S. cerevisiae deletion strains, locus YMR129W, hits give low values) was 0.893 (active) and the normalized growth (S. cerevisiae deletion strains, locus YMR205C, strain PFK2, hits give low values) was 0.798 (active). The normalized growth (S. cerevisiae deletion strains, locus YMR223W, strain ubp8, hits give low values) was 0.671 (active), the normalized growth (S. cerevisiae deletion strains, locus YMR231W, strain pep5, hits give low values) was 0.268 (active) and the normalized growth (S. cerevisiae deletion strains, locus YMR263W, strain SAP30, hits give low values) was 0.847 (active). For the same molecule, the normalized growth (S. cerevisiae deletion strains, locus YMR307W, strain GAS1, hits give low values) was 0.461 (active), the normalized growth (S. cerevisiae deletion strains, locus YNL067W, strain RPL9B, hits give low values) was 0.781 (active) and the normalized growth (S. cerevisiae deletion strains, locus YNL071W, strain lat1, hits give low values) was 0.744 (active). The normalized growth (S. cerevisiae deletion strains, locus YNL128W, strain TEP1, hits give low values) was 0.937, the normalized growth (S. cerevisiae deletion strains, locus YNL153C, strain GIM3, hits give low values) was 0.892 and the normalized growth (S. cerevisiae deletion strains, locus YNL183C, strain NPR1, hits give low values) was 0.643 (active). For the same molecule, the normalized growth (S. cerevisiae deletion strains, locus YNL209W, strain ssb2, hits give low values) was 0.87 (active), the normalized growth (S. cerevisiae deletion strains, locus YNL233W, strain BNI4, hits give low values) was 0.804 (active) and the normalized growth (S. cerevisiae deletion strains, locus YNL248C, strain rpa49, hits give low values) was 0.679 (active). For the same molecule, the normalized growth (S. cerevisiae deletion strains, locus YNL250W, strain rad50, hits give low values) was 0.152 (active), the normalized growth (S. cerevisiae deletion strains, locus YNL271C, strain bni1, hits give low values) was 0.814 (active) and the normalized growth (S. cerevisiae deletion strains, locus YNL298W, strain CLA4, hits give low values) was 0.74 (active). For the same molecule, the normalized growth (S. cerevisiae deletion strains, locus YNL307C, strain MCK1, hits give low values) was 0.505 (active), the normalized growth (S. cerevisiae deletion strains, locus YNL322C, strain KRE1 (second series), hits give low values) was 0.465 (active) and the normalized growth (S. cerevisiae deletion strains, locus YNR049C, strain mso1, hits give low values) was 0.947. For the same molecule, the normalized growth (S. cerevisiae deletion strains, locus YNR052C, strain pop2, hits give low values) was 0.207 (active), the normalized growth (S. cerevisiae deletion strains, locus YOL006C, strain TOP1, hits give low values) was 0.971 and the normalized growth (S. cerevisiae deletion strains, locus YOL012C, strain htz1) was 0.487. The normalized growth (S. cerevisiae deletion strains, locus YOL147C, strain pex11, hits give low values) was 0.807 (active), the normalized growth (S. cerevisiae deletion strains, locus YOR001W, strain rrp6, hits give low values) was 0.847 (active) and the normalized growth (S. cerevisiae deletion strains, locus YOR061W, strain CKA2, hits give low values) was 0.912. For the same molecule, the normalized growth (S. cerevisiae deletion strains, locus YOR069W, strain VPS5, hits give low values) was 0.883 (active), the normalized growth (S. cerevisiae deletion strains, locus YOR070C, strain gyp1, hits give low values) was 0.739 (active) and the normalized growth (S. cerevisiae deletion strains, locus YOR080W, strain dia2, hits give low values) was 0.543 (active). For the same molecule, the normalized growth (S. cerevisiae deletion strains, locus YOR083W, strain WHI5, hits give low values) was 0.814 (active), the normalized growth (S. cerevisiae deletion strains, locus YOR106W, strain vam3, hits give low values) was 0.366 (active) and the normalized growth (S. cerevisiae deletion strains, locus YOR136W, strain idh2, hits give low values) was 0.915 (active). For the same molecule, the normalized growth (S. cerevisiae deletion strains, locus YOR144C, strain elg1, hits give low values) was 0.542 (active), the normalized growth (S. cerevisiae deletion strains, locus YOR184W, strain ser1, hits give low values) was 0.67 (active) and the normalized growth (S. cerevisiae deletion strains, locus YOR231W, strain MKK1, hits give low values) was 0.78 (active). The normalized growth (S. cerevisiae deletion strains, locus YOR265W, strain rbl2, hits give low values) was 0.796 (active), the normalized growth (S. cerevisiae deletion strains, locus YOR270C, strain vph1, hits give low values) was 0.576 (active) and the normalized growth (S. cerevisiae deletion strains, locus YOR290C, strain snf2, hits give low values) was 0.746 (active). For the same molecule, the normalized growth (S. cerevisiae deletion strains, locus YOR316C, strain cot1, hits give low values) was 0.942, the normalized growth (S. cerevisiae deletion strains, locus YPL051W, strain arl3, hits give low values) was 0.828 (active) and the normalized growth (S. cerevisiae deletion strains, locus YPL078C, strain atp4, hits give low values) was 0.868 (active). The normalized growth (S. cerevisiae deletion strains, locus YPL106C, strain sse1, hits give low values) was 0.879, the normalized growth (S. cerevisiae deletion strains, locus YPL240C, strain hsp82, hits give low values) was 0.857 (active) and the normalized growth (S. cerevisiae deletion strains, locus YPL256C, strain CLN2, hits give low values) was 0.784 (active). For the same molecule, the normalized growth (S. cerevisiae deletion strains, locus YPR119W, strain clb2, hits give low values) was 0.893 (active), the normalized growth (S. cerevisiae deletion strains, locus YPR141C, strain kar3, hits give low values) was 0.836 (active) and the normalized growth (S. cerevisiae deletion strains, locus YPR163C, strain tif3, hits give low values) was 0.276 (active). The normalized growth (S. cerevisiae deletion strains, locus YPR167C, strain met16, hits give low values) was 0.795 (active), the normalized growth (S. cerevisiae deletion strains, strain wtn01, hits give low values) was 0.739 (active) and the normalized growth (S. cerevisiae strains, strain wild type, hits give low values) was 0.892 (active).
